From PubChem BioAssay (EPA / NIEHS) come the findings set out here.

For orientation: AC50 means the concentration giving half of the maximal activity seen.

Calls of active or inactive are those of the source. How the source made its calls: active means hit-call score of the fitted dose curve at least 0.9, where 1 is the maximum; inactive means score below 0.9.

Read-out in this test: urokinase plasminogen activator (uPA), PLAU (gene 5328)
In words: BSK_KF3CT_uPA: BioMAP Diversity Plus: KF3CT Assay for urokinase plasminogen activator (uPA) Biomarker Activity (AID 2283075). As to conditions: primary human keratinocytes with fibroblasts; actives raise or lower the signal. As for the experimental part:
BSK_KF3CT is a cell-based, multiplexed-readout assay that uses keratinocytes and foreskin fibroblasts, a human skin primary cell co-culture, with measurements taken at 24 hours after chemical dosing in a 96-well plate.BSK_KF3CTA is an assay component measured in the BSK_KF3CT assay. It measures uPA antibody related to regulation of gene expression using ELISA technology.Data from the assay component BSK_KF3CTA was analyzed into 1 assay endpoint. This assay endpoint, BSK_KF3CTA, was analyzed with bidirectional fitting relative to DMSO as the negative control and baseline of activity. Using a type of binding reporter, gain or loss-of-signal activity can be used to understand changes in the signaling as they relate to the gene PLAU. Furthermore, this assay endpoint can be referred to as a primary readout, because this assay has produced multiple assay endpoints where this one serves a signaling function. To generalize the intended target to other relatable targets, this assay endpoint is annotated to the protease intended target family, where the subfamily is serine protease.
The levels of cell surface (or secreted, indicated by the prefix "s") biomarker endpoints were measured by ELISA. Overt cytotoxicity to cells in confluent adherent cultures (all systems other than the BT system) was assessed by measuring total protein levels using sulforhodamine B (SRB) staining in parallel cultures at the time of biomarker measurements, indicated as SRB endpoints. For proliferation assays for adherent cell types, individual cell types are cultured at sub-confluence and relative cell numbers quantified by SRB staining at time points optimized for each system (48 h: 3C and CASM3C systems; 72 h: BT and HDF3CGF systems; 96 h: SAg system). SRB was performed by staining cells with 0.1% SRB after fixation with 10% TCA and reading wells at 560 nm.Viability and proliferation of PBMC (T cells) was quantified by Alamar Blue reduction for the SAg and BT systems. For PBMC viability (referred to as PBMC Cytotoxicity within the assay endpoint names), cells were plated (75,000/well in a 96-well plate) and then chemical samples added for 1 h before addition of activators, SEB and TSST-1 (20 ng/mL final concentration each). Cells were incubated for 90 h. Then, Alamar Blue (20 uL/well) (Invitrogen, Cat DAL1100) was added for 6 h, and the plates were read with a fluorescence microplate reader at 546/580 nm (excitation/emission). For PBMC proliferation, cells were plated and activated as above but incubated for only 16 h prior to addition of Alamar Blue. Plates were read after 6 h.
For `Nc1nc(N)c2nc(CNc3ccc(C(=O)N[C@@H](CCC(=O)O)C(=O)O)cc3)cnc2n1`, the result was inactive.
The same measure, in the same setting: in the case of `CC(=O)OCCOCCOCCOC(C)=O` it was “inactive”.
For the compound `CNCc1cc(F)ccc1Oc1ccc(Cl)c(Cl)c1`, the concentration at half-maximal activity (AC50) is 30.5 µM (active).
Consider `Cc1c(C(=O)O)c(O)cc2c1C(=O)c1c(O)c([C@@H]3O[C@H](CO)[C@@H](O)[C@H](O)[C@H]3O)c(O)c(O)c1C2=O`, for which the outcome was inactive.
Still for that read-out and setting: in the case of `Cc1ccc(Cl)cc1` it was “inactive”.
For the compound `CC1(C)NC(=O)NC1=O`, the result was inactive.
On the same count and under the same terms, the same measure for `COCCOCCOC`: “inactive”; for `O=[N+]([O-])C(CO)(CO)CO`: “inactive”; for `Cc1nc(C)nc(N2C[C@@H](C)N(c3ccnc([C@@H](C)O)n3)[C@@H](C)C2)n1`: “inactive”.
For `CCCCC(CC)COC(=O)CC(C(=O)OCC(CC)CCCC)S(=O)(=O)O` (stereo not given), the AC50 is 12 µM (active).
For `CCCc1cc(=O)[nH]c(=S)[nH]1`, the outcome was inactive.
Still for that read-out and setting: the same measure for `FC(F)(F)C(F)(F)C(F)(F)C(F)(F)C(F)(F)C(F)(F)CCI`: “inactive”; for `C1CCC(SSC2CCCCC2)CC1`: “inactive”; for `O=C(O)Cc1ccccc1Nc1c(Cl)cccc1Cl`: “inactive”.
Take `NCCO`: the outcome was inactive.
Same read-out and setting: the same measure for `Cc1ccccc1Cl`: “inactive”; for `COc1ccc(C)cc1N`: “inactive”.
As for `NCC1(Cc2noc(=O)[nH]2)CCCCC1`, the result was inactive.
The same measure, in the same setting: the same measure for `Cc1oc(-c2ccccc2)nc1CCOc1cccc2c1ccn2CCC(=O)O`: “inactive”.
For `CCc1c(C(=O)NN2CCCCC2)nn(-c2ccc(Cl)cc2Cl)c1-c1ccc(Br)cc1`, the AC50 was 7.27 µM (active).
`CCCCCC(=O)O`: the outcome was inactive.
The same measure, in the same setting: the same measure for `C=CCc1ccc(O)c(OC)c1`: “inactive”; for `CN1CCN(Cc2cc(-c3ccc4[nH]c(=O)oc4c3)co2)[C@@H](c2ccc(F)cc2)C1`: “inactive”.
Still for that read-out and setting: in the case of `CC1(C)CC(N=C=O)CC(C)(CN=C=O)C1` (stereo not given) it was “inactive”; in that of `CCOc1ccc2c(c1)C(C)=CC(C)(C)N2`, “inactive”; in that of `C=CCOC(=O)c1ccccc1C(=O)OCC=C`, “inactive”.
Still for that read-out and setting: in the case of `Cc1cc(NC(=O)C(=O)O)cc(C)c1Oc1ccc(O)c2c1CCC2` it was “inactive”; in that of `CCCCCCCCCCC`, “inactive”.
Consider `O=C(N[C@@H](Cc1ccccc1)[C@@H](O)C(=O)N1C[C@@H](O)[C@@H](O)C1)c1cc2cc(Cl)ccc2[nH]1`, for which the outcome was inactive.
Still for that read-out and setting: in the case of `CCCCCCCCCCCCCCCC` it was “inactive”.
In the case of `Cc1nc(-c2ccc3c(c2)CCN(CCC2CCC(NC(=O)/C=C/c4ccc(F)cc4)CC2)CC3)no1` (stereo not given), the outcome was inactive.
Same read-out and setting: in the case of `CNC(=O)[C@H]1O[C@@H](n2cnc3c(NCc4cc(Cl)ccc4OCc4cc(C)no4)ncnc32)[C@H](O)[C@@H]1N` it was “inactive”.
The same measure, in the same setting: in the case of `O=c1[nH]cc(F)c(=O)[nH]1` it was “inactive”; in that of `O=C(OCCCCCOC(=O)c1ccccc1)c1ccccc1`, “inactive”; in that of `NS(=O)(=O)c1cc2c(cc1Cl)NCNS2(=O)=O`, “inactive”.
The same measure, in the same setting: in the case of `Cc1ccc(C(C)C)c(O)c1` it was “inactive”; in that of `COc1cc(C=O)ccc1O`, “inactive”.
`CCCCCCCC=O`: the result was inactive.
On the same count and under the same terms, in the case of `c1cc(-c2ccncc2)ccn1` it was “inactive”.
For `COc1cc(-c2nc(NC(=O)c3cc4cc(C)cc(C)c4n3CC(=O)O)sc2CCC2CCCCC2)c(OC)cc1Cl`, the AC50 is 1.89 µM (active).
